Sm TGR inh – S. mansoni TGR enzyme inhibition. Q962Y6. purified TGR, DTNB reduction, TNB absorbance 405 nm. Potency, µM (series often up to 114 µM), for inactives: top-dose activity change, negative = inhibition, most hits filed as inhibitors. actives 3% (n = 360,000); note: potency is the fitted concentration of half-maximal effect; nearly all actives have a fitted effect of over 60% in size
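Kinetic colorimetric format: TGR-catalysed, NADPH-driven DTNB reduction monitored via TNB absorbance. Enzyme dispensed at 20 nM; compound exposure 15 min at room temperature before reaction start.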
VACV mCherry inh – vaccinia inhibition (mCherry reporter) | Vaccinia virus mCherry reporter infection, fluorescence | Potency, µM (series often up to 36.5 µM), without a hit: at the top dose activity change, negative = inhibition, actives largely listed as inhibitors | actives 0.63% (n = 310,000); calls by dose curve; tested in A549 cells; note: potency is the fitted concentration of half-maximal effect; nearly all actives have a fitted effect of over 35% in size
VACV Venus inh – vaccinia inhibition (Venus reporter) | Vaccinia virus Venus reporter expression, fluorescence | Potency, µM (doses to about 36.5 µM), for inactives: at the highest dose activity change, negative = inhibition, usual class: inhibitors | actives 0.46% (n = 330,000) | AID 720580; calls by dose curve; tested in A549 cells; note: potency is the fitted concentration of half-maximal effect; nearly all actives have a fitted effect of over 30% in size
HCV inh – inhibitors of hepatitis C virus infection; Huh7.5.1 HCVcc-Cre infection, luciferase reporter, 44 h; Potency, µM (top dose mostly 41.8 µM), for inactives: top-dose activity change, negative = inhibition, most hits filed as inhibitors; actives 3.4% (n = 340,000); AID 651820; note: potency is the fitted concentration of half-maximal effect
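Cells seeded at 1,000/well and cultured 4 h, then compounds added followed by HCVcc-Cre virus (~0.5 moi). After 44 h further culture, luciferase substrate was added, plates held 15 min at room temperature, and luminescence read for 15 sec.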
HCMV antiviral – blocks human cytomegalovirus replication; HFF cells, HCMV-luciferase reporter, 72 h; stronger effect = lower value; activity change, negative = inhibition, % at 57.5 µM; actives 4.5% (n = 410,000); AID 1259415; in the data active = activity change below about -60%; inconclusive = no clear call, values can overlap the other calls; inactive = above about -39%
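Compounds were evaluated in HFFs infected with an HCMV luciferase reporter virus (MOI 1 PFU/cell). Luciferase in lysates collected 72 h post infection served as the replication measure.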
FMDV antiviral – foot and mouth disease virus antiviral activity | actives 1.2% (n = 410,000) | FMDV antiviral cell-based qHTS | Potency, µM (doses to about 57.9 µM), for inactives: top-dose activity change, negative = inhibition, usual class: inhibitors | AID 1159524; calls by dose curve; tested in HEK293T cells; note: read-out not given here; potency is the fitted concentration of half-maximal effect; nearly all actives have a fitted effect of over 45% in size
Numbers without * were called inactive; i = inactive; ? = inconclusive; . = no result given; + = active, no number; [ ] = remark or other dose. This is a sample that favours compounds with a hit; in the whole collection about 9.3% have one here. Unless noted, calls come from the whole dose curve; as a rule, active = well fitted curve in the direction sought with a large enough effect; inconclusive = small, poorly fitted or top-dose-only effect, or another doubt; inactive = no such curve, though single readings can be large; an effect the other way counts as inactive or inconclusive. % is set by controls: 0 for no effect and ±100 for the full control effect.

SMILES	Sm TGR inh	VACV mCherry inh	VACV Venus inh	HCV inh	HCMV antiviral	FMDV antiviral
Cc1ccc(Oc2c(C(N)=O)cc([N+](=O)[O-])cc2[N+](=O)[O-])cc1	11µM*	i	?	3.5µM*	19	?
COc1ccc2oc(=O)c(C(=O)N3CCN(C(=O)c4ccccc4)CC3)cc2c1	-8%	i	-8%	6%	-95*	-17%
CCn1nc([N+](=O)[O-])c(C(C#N)c2nc3ccccc3n2C)c(Cl)c1=O (centres undefined)	14µM*	-22%	-3%	1%	-14	0%
O=C(Nc1ccc(F)c(F)c1)c1ccco1	31%	.	.	7%	-78*	21%
CC12CCC3C(=CCc4cc(O)ccc43)C1CC(=NO)C2O (centres undefined)	.	i	-8%	10%	27	-6%
COc1cc(=O)n2c(c1C(=O)NCc1nccs1)CCN(Cc1ccccc1F)CC2	.	-5%	-17%	.	.	-8%
CCOc1nc(SCCOc2ccccc2)nc(N(C)C)n1	-2%	-16%	-23%	11µM*	-4	-19%
O=C(c1ccc2c(c1)N(Cc1ccccc1)CCS2)N1CCOCC1	5%	.	.	-12%	-29	12%
CC1Cc2ccccc2N1C(=O)Cn1nc(C(=O)O)c2ccccc2c1=O (centres undefined)	-10%	.	-11%	-3%	38	-7%
O=C(N/N=C/c1cc(Br)ccc1O)c1ccccc1Cl	8%	?	?	?	-65*	1%
COc1ccc(C(=O)N/N=C/c2cccc3cccnc23)cc1	-1%	.	?	-16%	72	15%
CC(=O)C(=Cc1ccc(-c2ccccc2)cc1)C(=O)c1ccccc1	.	-5%	-13%	.	41	22µM*
CN1CCN(C(=O)c2cc3nc(-c4ccco4)cc(C(F)(F)F)n3n2)CC1	-2%	i	-13%	-20%	-5	-28%
CCCCC(=O)NC(c1ccccc1OC)c1ccc2cccnc2c1O (centres undefined)	0%	7.9µM*	-28%	2.2µM*	+	-16%
O=C(NCC1(c2ccccc2)CCCC1)C(=O)NCC1(c2ccccc2)CCCC1	40µM*	-18%	-7%	12%	20	-3%
Cc1ccnc(NC(=O)c2ccc(Cl)c(S(=O)(=O)N3CCCC3)c2)c1	2%	-2%	-1%	?	-3	1%
O=C(NCCc1csc(-c2cccnc2)n1)c1ccc(Br)o1	28µM*	-2%	-30%	?	-24	-8%
Cc1nn(C)c(C(=O)NC(=S)Nc2ccccc2O)c1Cl	-1%	?	-6%	8%	21	9%
CCOc1cc(CNCCCN2CCOCC2)ccc1OCC(=O)NC(C)(C)C	-11%	i	-14%	-10%	13	-7%
COc1cccc(Cn2c(=O)c(-c3cn(C)c4ccccc34)nc3cnc(N4CCOCC4)nc32)c1	.	.	.	.	.	-23%
Cc1cc(C)nc(NNS(=O)(=O)c2ccc(F)c(Cl)c2)n1	3%	.	.	-3%	-10	-8%
CN=c1scc(-c2ccc([N+](=O)[O-])cc2)n1/N=C/c1ccco1	0%	-5%	-10%	12%	-87*	47%
CN(C)c1ccc(C2C=C(c3ccc(Cl)cc3OC(F)F)Nc3ncnn32)cc1 (centres undefined)	22µM*	.	?	10µM*	-22	-22%
COc1ccccc1NC(=O)CCCCC(=O)Nc1ccccc1OC	0%	-25%	-18%	12%	-18	-16%
O=C(CN(c1cccc(C(F)(F)F)c1)S(=O)(=O)c1ccccc1)Nc1cccc(Cl)c1	14%	?	?	.	-66*	?
SMILES	Sm TGR inh	VACV mCherry inh	VACV Venus inh	HCV inh	HCMV antiviral	FMDV antiviral
S=C(NCc1ccco1)Nc1ccccn1	14µM*	i	-13%	10%	?	5%
O=C(COc1ccccc1[N+](=O)[O-])N/N=C/C=C/c1ccco1	35µM*	-2%	-4%	-17%	?	5%
Cc1ccc(C(=O)Nc2ncc(Cc3ccc(F)cc3)s2)o1	2%	.	.	-26%	-6	-2%
COc1ccc([C@@H](C)C(=O)c2ccc(O)cc2O)cc1	.	.	.	.	.	-6%
COc1ccc(-c2n[nH]c(=S)n2C2CCCCC2)cc1	89µM*	0%[1.46 µM]	-19%	-5%	-14	?
COc1cc(OC)c(OC)cc1CCC(C)NCCC(c1ccccc1)c1ccccc1 (centres undefined)	-17%	?	?	7.9µM*	-60*	-14%
Oc1ccccc1Cn1c(-c2ccccc2O)nc2ccccc21	-3%	.	.	-24%	17	-13%
C[C@@H]1NC(=O)/C(=C\c2ccccc2Br)NC1=O	8%	-11%	-9%	8%	-102*	13%
COc1ccc(C(=O)/C=C/c2ccc(N(C)C)cc2)c(OC)c1	4%	?	7%	?	-6	43%
COc1cc(C(CCN2CCCC2)c2c(OC)cc(OC)c3ccc(=O)oc23)cc(OC)c1OC (centres undefined)	-21%	26%	-11%	2µM*	1	-6%
Cn1nc(C(=O)NCc2ccc(F)cc2)cc1C(=O)NCc1ccc(F)cc1	5%	-10%	-16%	-27%	-24	2%
CCc1cccc(C)c1NC(=O)CSc1nc(C)c(C)o1	1%	.	.	-1%	-38	?
COc1cccc(CN2CC(C(=O)NCCc3ccc(C)o3)CCC2=O)c1 (centres undefined)	13µM*	i	-2%	?	-5	-18%
O=C(Nc1cscc1S(=O)(=O)c1ccccc1)c1ccccc1Cl	-2%	i	1%	0%	31	6%
O=C(c1cc2nc(-c3ccco3)cc(C(F)(F)F)n2n1)N1CCc2ccccc2C1	50µM*	i	0%	?	-38	0%
CCOc1ccc(OCCC(=O)N(CC(=O)Nc2ccccc2C(F)(F)F)Cc2ccco2)cc1	-9%	?	-27%	0%	-19	-8%
COc1c(Cl)cc(Cl)cc1/C=N/NC(=O)c1nnn(-c2nonc2N)c1CN1CCC(C)CC1	-4%	i	-1%	?	-8	-17%
CC1CCC2(C(=O)O)CCC3(C)C(=CCC4C3(C)CCC3[C@@]4(C)CC(O)C(O)[C@@]3(C)CO)C2C1C (some centres undefined)	.	-1%	1%	.	.	-5%
Cc1onc(-c2c(Cl)cccc2Cl)c1C(=O)N1CCN(c2ccc(F)cc2)CC1	-5%	-29%	-14%	?	11	?
CCC(C)Nc1ccc(NC(C)CC)cc1 (centres undefined)	32µM*	?	?	22µM*	.	?
Cc1ccc(/C=C2\Oc3c(ccc(O)c3CN3CCN(C)CC3)C2=O)cc1	-17%	-1%	-5%	17%	-12	7%
C=CCN=C1S/C(=C\c2ccc(N(C)C)cc2)C(=O)N1CC=C	3%	?	8%	?	13	14%
COc1cccc(OCCn2cc(/C=N/NC(=O)c3ccncc3)c3ccccc32)c1	-1%	-24%	-19%	-24%	29	?
CC(C)(C)C(c1nc2ccccc2[nH]1)n1c(-c2ccsc2)nc2ccccc21 (centres undefined)	.	?	0%	.	57	-3%
COc1ccc(C2c3c(oc4cc(C)cc(C)c4c3=O)C(=O)N2Cc2ccco2)cc1OC (centres undefined)	4%	26%	35%	.	-2	-8%
COc1ccc(Nc2c3c(nc4ccccc24)CCC3)cc1	16%	?	?	?	-94*	?
